The source of these data is PubChem BioAssay AID504848 (National Center for Advancing Translational Sciences (NCATS), 2011).

Among all 2,300 compounds or so, about 1,400 (61%) were called active. About 29% were inconclusive and are not listed. Calls follow the shape of the dose curve; as a rule, active = well fitted inhibition curve with a large enough effect; inconclusive = small, poorly fitted or top-dose-only effect, or effect the other way; inactive = no such curve, though single readings can be large or run the other way. The set was probably picked from earlier hits. The list shows a part of the results.
% is scaled to controls: 0 for no effect and ±100 for the full control effect; potency is read from the fitted curve at half-maximal effect.

This assay in a line: Confirmation screen for delayed death inhibitors of the malarial parasite plastid, 96 hour incubation. Also: nearly all actives have a fitted effect of over 60% in size. The note with it: P. falciparum luciferase growth in erythrocytes; series mostly up to 28.7 µM; activity change, negative = inhibition: at the top concentration. The gist of the method: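 Two-generation (96 h, 37 C) exposure of P. falciparum carrying an integrated firefly luciferase reporter in erythrocytes, 0.1% parasitemia and 2% hematocrit final, Albumax-supplemented RPMI. Luminescence decrease measures growth inhibition.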
`CS(=O)(=O)N1CCN(c2ccc(NC(=O)c3ccc([N+](=O)[O-])o3)cc2)CC1`: the Potency is 7.08 µM (active).

In the case of `COc1ccc(C)cc1NC(=O)CSCc1ccccc1C`, the Potency was 12.6 µM (active).

On to `Cc1ccc(N(Cc2ccco2)C(=O)c2ccc(N3CCCCC3)c([N+](=O)[O-])c2)cc1`, for which the Potency was 10 µM (active).

With `O=S(=O)(c1ccc(F)cc1)N1CCc2ccccc2C1`, the Potency is 12.6 µM (active).

As to `Cc1ccc(C)c(N2CCN(S(=O)(=O)c3ccc4c(c3)NC(=O)CS4)CC2)c1`, the Potency was 8.91 µM (active).

In the case of `CCc1cc(SC#N)ccc1N`, the Potency was 8.91 µM (active).

For `O=C(/C(=C/c1ccc(Cl)cc1)c1nc2ccccc2[nH]1)c1ccccc1`, the Potency was 1.26 µM (active).

On to `Cc1ccn2c(NC3CCCC3)c(-c3ccccn3)nc2c1`, for which the Potency was 3.16 µM (active).

As to `Cc1ccc(-c2cc(C(=O)N/N=C/C=C/c3ccco3)c3ccccc3n2)cc1C`, the Potency was 14.1 µM (active).

For the compound `CCOc1ccc(C2NC(=S)NC3=C2CCc2ccccc23)cc1` (centres undefined), the Potency is 14.1 µM (active).

Consider `CCCSc1ccc(-c2nn(-c3ccccc3)cc2/C=C(/C#N)C(=O)NCCCOC)cc1`, for which the Potency was 4.47 µM (active).

On to `Cc1occc1C(=O)NC1CCCN(Cc2ccc(CC(C)C)cc2)C1` (centres undefined), for which the Potency is 12.6 µM (active).

`COC(=O)C(=C/C(C)=C/c1cccs1)C(=O)OC`: the Potency is 12.6 µM (active).

As for `C=CCN(c1ccccc1)S(=O)(=O)c1cccc(C(=O)N2CC(C)CC(C)C2)c1` (centres undefined), the Potency is 12.6 µM (active).

With `OC(c1cc(C(F)(F)F)nc2c(Cl)cc(Cl)cc12)C1CCCCN1` (centres undefined), the Potency was 0.0224 µM (active).

With `CCn1c(=O)n(CC)c2cc(N3CCCC3)c(NC(=O)c3ccc(C)cc3)cc21`, the Potency is 7.08 µM (active).

Regarding `Cc1cccc(C2Nc3ccccc3C(=O)N2c2ccccc2)n1` (centres undefined), the “activity change, negative = inhibition” value is -14.4% (inactive).

Consider `Cc1cc(=O)nc2c3ccccc3n(CC(=O)NCCC3=CCCCC3)n12`, for which the Potency was 8.91 µM (active).

With `CC(=O)c1ccc[n+](CC(=O)NC(C)c2ccccc2)c1` (centres undefined), the Potency is 4.47 µM (active).

For `CCCNC(=O)C(Cc1ccc(F)cc1)NC(=O)c1ccccc1` (centres undefined), the Potency was 6.31 µM (active).

With `COc1ccc(N2C(=O)C3C(C2=O)C(C(=O)c2ccc(Cl)cc2)N2CCCC32)cc1` (centres undefined), the “activity change, negative = inhibition” value is -33.2% (inactive).

On to `COc1cc(CNC2CCCCCCC2)ccc1OCC(N)=O`, for which the Potency was 12.6 µM (active).

As for `CC1=NCCN1CCNC(=O)Nc1ccc(F)cc1`, the “activity change, negative = inhibition” value is -7.96% (inactive).

As for `CC(C)(C)c1nc(SCC(=O)Nc2nc3c(s2)CCCC3)c2ccccc2n1`, the Potency is 2 µM (active).

On to `Cc1cccc(CS(=O)(=O)c2ncc(Cl)c(C(=O)Nc3c(C)cccc3C)n2)c1`, for which the “activity change, negative = inhibition” value was -31.5% (inactive).

Turning to `CCN(CC)CCC[C@H](C)Nc1ccnc2cc(Cl)ccc12`, the Potency was 0.501 µM (active).

As to `Cc1ccc(S(=O)(=O)N2CCN(C(=O)c3ccc(Br)o3)CC2)c(C)c1`, the Potency was 6.31 µM (active).

In the case of `CCOc1ccccc1N(CC(=O)Nc1ccc(S(=O)(=O)N2CCCC2)cc1)S(C)(=O)=O`, the Potency is 11.2 µM (active).

Consider `C/C(=C\C(=O)OCCCCCCCCC(=O)O)C[C@@H]1OC[C@H](C[C@@H]2O[C@H]2[C@@H](C)[C@H](C)O)[C@@H](O)[C@H]1O`, for which the Potency is 0.501 µM (active).

For `CCOC(=O)c1cnc2ccccc2c1NCCc1ccc(OC)c(OC)c1`, the Potency was 5.01 µM (active).

`COc1ccccc1CNC(=O)CCCn1nc(C)c2c(C)n(-c3ccccc3)nc2c1=O`: the Potency was 12.6 µM (active).

Take `O=[N+]([O-])c1cccc(-c2c[n+]3c(n2-c2ccccc2)SCC3)c1`: the Potency is 1.78 µM (active).

`O=C(Nc1ccc2[nH]ncc2c1)c1ccc(F)cc1`: the “activity change, negative = inhibition” value is -10% (inactive).

Regarding `O=C1/C(=C/c2ccc(Cl)cc2)SC(=S)N1CCC(=O)N1CCCCC1CCO` (centres undefined), the Potency was 12.6 µM (active).

`CCOc1ccc2c(c1)C(c1ccccc1)=NNC(c1ccccc1)=N2`: the Potency is 10 µM (active).

For the compound `COc1ccc(OC)c(-c2nc(C(=O)NC3CCN(Cc4ccccc4)CC3)cc3c2[nH]c2ccccc23)c1`, the Potency is 4.47 µM (active).

Consider `Cc1cccc(C)c1OCc1cc(C(=O)N(C)Cc2nc3ccccc3[nH]2)no1`, for which the Potency is 14.1 µM (active).

Take `Fc1ccc(CSc2nncn2NCc2ccc3c(c2)OCO3)cc1`: the “activity change, negative = inhibition” value was -15.7% (inactive).

Consider `N#Cc1ccc(Oc2ccc(-c3nc4ccccc4nc3-c3ccccc3)cc2)cc1C#N`, for which the Potency was 0.708 µM (active).
